The text below walks through data of PubChem BioAssay AID651650 (Sanford-Burnham Center for Chemical Genomics, 2012).

By inhibition is commonly meant how much of the control response was suppressed. Low readings indicate a response near the control, high ones a response far below the control.

In the assay the target is Neuropilin-1 (Homo sapiens) (UniProt O14786). The experiment in a line: NRP-1 b1b2 CendR peptide binding inhibitors, dose response, biochemical, FP and AlphaScreen panel (AID 651650). As to conditions: NRP-1 b1b2 / RPARPAR peptide binding, FP or AlphaScreen; run 1, at 100 µM (top of the series). (Alpha assays give light when donor and acceptor beads are brought close together.)
Sequence of Neuropilin-1 (Homo sapiens) (O14786 whole entry, looked up): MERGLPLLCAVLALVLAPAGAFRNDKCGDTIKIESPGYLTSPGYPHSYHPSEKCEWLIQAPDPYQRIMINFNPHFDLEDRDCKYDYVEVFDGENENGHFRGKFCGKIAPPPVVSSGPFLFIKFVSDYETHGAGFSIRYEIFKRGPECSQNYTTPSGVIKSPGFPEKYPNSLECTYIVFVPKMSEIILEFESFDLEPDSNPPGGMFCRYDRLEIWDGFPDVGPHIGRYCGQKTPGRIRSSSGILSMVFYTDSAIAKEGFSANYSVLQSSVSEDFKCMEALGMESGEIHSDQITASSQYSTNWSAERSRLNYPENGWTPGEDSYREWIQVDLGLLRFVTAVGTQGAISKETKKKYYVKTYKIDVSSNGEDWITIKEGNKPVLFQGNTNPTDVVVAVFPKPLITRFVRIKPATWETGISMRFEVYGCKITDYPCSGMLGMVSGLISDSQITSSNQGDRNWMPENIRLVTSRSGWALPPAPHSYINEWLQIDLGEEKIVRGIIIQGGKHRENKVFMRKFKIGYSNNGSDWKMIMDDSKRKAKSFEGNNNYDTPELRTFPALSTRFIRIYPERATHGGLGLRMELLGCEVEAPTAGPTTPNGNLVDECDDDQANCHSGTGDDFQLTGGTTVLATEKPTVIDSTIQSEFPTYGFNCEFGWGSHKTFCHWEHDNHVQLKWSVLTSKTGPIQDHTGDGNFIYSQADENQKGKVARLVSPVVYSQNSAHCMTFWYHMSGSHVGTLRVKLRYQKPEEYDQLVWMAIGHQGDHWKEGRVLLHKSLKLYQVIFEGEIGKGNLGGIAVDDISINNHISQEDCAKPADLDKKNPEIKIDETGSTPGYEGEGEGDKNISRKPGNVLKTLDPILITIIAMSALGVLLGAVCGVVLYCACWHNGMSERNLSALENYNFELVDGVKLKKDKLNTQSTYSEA
Take `CCOC(=O)C1=C(C)NC2=C(C(=O)CCC2)C1c1cn(Cc2ccc(Cl)cc2Cl)nc1-c1ccccc1` (stereo not drawn): the inhibition was found to be 72.6%.
In turn, `Cc1ccc(C(=O)NCCCc2ccccc2)c(C)c1` came in with an inhibition of 37.1%.
Turning to `CC(CN1CCOCC1)OC(=O)c1ccc2c(c1)OCCO2` (stereo not drawn), the inhibition came out at 19.2%.
